Calls of active or inactive are those of the source. The calls were made as follows: active = hit-call score of the fitted dose curve at least 0.9, where 1 is the maximum; inactive = score below 0.9.
How the values were obtained:
[1] = CEETOX_H295R_ESTRADIOL: CeeTox H295R High-throughput Steroidogenesis Assay for Estradiol (AID 2283440); conditions: actives raise or lower the signal;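 also: estradiol secreted into medium quantified by LC-MS/MS after dansyl derivatisation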
In short: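 Estradiol secreted into the medium was measured by tandem mass spectrometry after liquid-liquid extraction and dansylation. Human H295R cells had been forskolin-primed (10 uM, 48 h) before a 48 h chemical exposure with 0.1% DMSO.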

[2] = CEETOX_H295R_ESTRONE: CeeTox H295R High-throughput Steroidogenesis Assay for Estrone (AID 2283441); conditions: actives raise or lower the signal;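 also: estrone secreted into medium measured by LC-MS/MS after dansyl derivatization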;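 as to AC50: human adrenal H295R cells prestimulated with forskolin for two days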
In short: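 H295R cells; 48 h forskolin (10 uM) prestimulation; 48 h compound exposure, 0.1% DMSO final. Medium estrone: MTBE extraction, dansyl derivatization, HPLC-MS/MS. Bidirectional fit vs DMSO.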

[3] = read-out: Tumor necrosis factor receptor superfamily member 6 (Homo sapiens) (UniProt P25445); assay: LTEA_HepaRG_FAS: Life Technologies and Expression Analysis (LTEA) Assay for Fas cell surface death receptor (FAS) using HepaRG (AID 2283447); conditions: mRNA level, 48 h; actives raise or lower the signal
In short: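 Differentiated HepaRG cells in serum-free induction medium were exposed 48 h to 8 half-log concentrations up to 100 uM in 0.5% DMSO, in duplicate. FAS mRNA was measured by qRT-PCR normalised to ACTB, GAPDH and POLR2A; bidirectional fit versus DMSO.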

[4] = read-out: Fatty acid synthase (Homo sapiens) (UniProt P49327); assay: LTEA_HepaRG_FASN: Life Technologies and Expression Analysis (LTEA) Assay for Fatty Acid Synthase (FASN) using HepaRG (AID 2283448); conditions: mRNA level, 48 h; actives raise or lower the signal
In short: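 Differentiated human HepaRG cells were exposed for 48 h in serum-free induction medium to eight half-log concentrations up to 100 uM in 0.5% DMSO, in duplicate. FASN mRNA was quantified by TaqMan qRT-PCR, normalized to ACTB/GAPDH/POLR2A, and fitted bidirectionally against DMSO.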

[5] = read-out: Cyclin D2 (CCND2), CCND2 (gene 894); assay: LTEA_HepaRG_CCND2: Life Technologies and Expression Analysis (LTEA) Assay for Cyclin D2 (CCND2) using HepaRG (AID 2283449); conditions: mRNA level, 48 h; actives raise or lower the signal;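 also: CCND2 transcript measured by TaqMan qRT-PCR and normalised to three housekeeping genes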
In short: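 Chemicals in 0.5% DMSO, eight half-log concentrations from 100 uM top, were applied in duplicate for 48 h to human HepaRG cells in serum-free induction medium. CCND2 mRNA by TaqMan qRT-PCR, normalised to ACTB/GAPDH/POLR2A; bidirectional fit versus DMSO.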

[6] = read-out: Cyclin Dependent Kinase Inhibitor 1A (CDKN1A), CDKN1A (gene 1026); assay: LTEA_HepaRG_CDKN1A: Life Technologies and Expression Analysis (LTEA) Assay for Cyclin Dependent Kinase Inhibitor 1A (CDKN1A) using HepaRG (AID 2283450); conditions: mRNA level, 48 h; actives raise or lower the signal
In short: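 Read-out is CDKN1A mRNA by TaqMan qRT-PCR, normalized to three housekeeping genes and fitted in both directions against the DMSO baseline. Human HepaRG cells were treated 48 h with test chemicals up to 100 uM in half-log steps, 0.5% DMSO.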

[7] = read-out: Cyclin D1 (CCND1), CCND1 (gene 595); assay: LTEA_HepaRG_CCND1: Life Technologies and Expression Analysis (LTEA) Assay for Cyclin D1 (CCND1) using HepaRG (AID 2283451); conditions: mRNA level, 48 h; actives raise or lower the signal;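 as to AC50: TaqMan qRT-PCR transcript level normalised to ACTB GAPDH and POLR2A housekeeping genes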
In short: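 HepaRG plated 48 h, medium switched to serum-free induction medium, chemicals added in duplicate (top 100 uM, half-log steps, 0.5% DMSO) for 48 h, cells lysed, RNA measured by TaqMan qRT-PCR.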

[8] = read-out: catalase (CAT), CAT (gene 847); assay: LTEA_HepaRG_CAT: Life Technologies and Expression Analysis (LTEA) Assay for catalase (CAT) using HepaRG (AID 2283452); conditions: mRNA level, 48 h; actives raise or lower the signal;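 as to AC50: TaqMan qRT-PCR signal normalized to ACTB GAPDH and POLR2A housekeeping genes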
In short: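 HepaRG cells in serum-free induction medium, 0.5% DMSO vehicle, exposed 48 h in duplicate over 8 half-log concentrations from 100 uM. CAT mRNA measured by qRT-PCR, normalized to ACTB, GAPDH, POLR2A; bidirectional fit versus DMSO.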

[9] = read-out: flavin-containing dimethylaniline monooxygenases 3 (FMO3), FMO3 (gene 2328); assay: LTEA_HepaRG_FMO3: Life Technologies and Expression Analysis (LTEA) Assay for flavin-containing dimethylaniline monooxygenases 3 (FMO3) using HepaRG (AID 2283453); conditions: mRNA level, 48 h; actives raise or lower the signal
In short: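 HepaRG, 48 h exposure, 8-pt half-log series from 100 uM, 0.5% DMSO vehicle, duplicates; FMO3 transcript by Fluidigm TaqMan qRT-PCR, housekeeping-normalized; gain/loss fit vs DMSO.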

[10] = read-out: Cytochrome P450 (CYP1A1), CYP1A1 (gene 1543); assay: LTEA_HepaRG_CYP1A1: Life Technologies and Expression Analysis (LTEA) Assay for Cytochrome P450 (CYP1A1) using HepaRG (AID 2283454); conditions: mRNA level, 48 h; actives raise or lower the signal
In short: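 HepaRG, 48 h post-plating switched to serum-free induction medium; 8-pt conc-response (top 100 uM, half-log, 0.5% DMSO), duplicates, 48 h. Lysis in RLT, TaqMan qRT-PCR for CYP1A1; gain or loss vs DMSO.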

[11] = read-out: CFLAR gene, CFLAR (gene 8837); assay: LTEA_HepaRG_CFLAR: Life Technologies and Expression Analysis (LTEA) Assay for CFLAR gene using HepaRG (AID 2283455); conditions: mRNA level, 48 h; actives raise or lower the signal
In short: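 Differentiated HepaRG cells in serum-free induction medium were exposed 48 h in duplicate to eight half-log concentrations up to 100 uM in 0.5% DMSO; mRNA measured by TaqMan qRT-PCR, normalized to ACTB, GAPDH, POLR2A; bidirectional fitting versus DMSO.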

[12] = read-out: Forkhead box O1 (FOXO1), FOXO1 (gene 2308); assay: LTEA_HepaRG_FOXO1: Life Technologies and Expression Analysis (LTEA) Assay for Forkhead box O1 (FOXO1) using HepaRG (AID 2283456); conditions: mRNA level, 48 h; actives raise or lower the signal
In short: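 Differentiated HepaRG cells, in serum-free induction medium with 0.5% DMSO, exposed 48 h in duplicate to 8-point half-log series from 100 uM. FOXO1 mRNA measured by TaqMan qRT-PCR, normalized to ACTB, GAPDH, POLR2A; bidirectional fit versus DMSO.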

[13] = CEETOX_H295R_TESTO: CeeTox H295R High-throughput Steroidogenesis Assay for Testosterone (TESTO) (AID 2283457); conditions: actives raise or lower the signal
In short: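 H295R, passage ≤10, 48 h dosing; media extracted with MTBE → HPLC-MS/MS for testosterone; 7-pt standard curve sets LLOQ/ULOQ; bidirectional fit vs DMSO; MTT viability same wells.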

[14] = read-out: growth arrest and DNA damage 45 (GADD45A), GADD45A (gene 1647); assay: LTEA_HepaRG_GADD45A: Life Technologies and Expression Analysis (LTEA) Assay for growth arrest and DNA damage 45 (GADD45A) using HepaRG (AID 2283458); conditions: mRNA level, 48 h; actives raise or lower the signal
In short: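 Differentiated HepaRG cells were exposed in duplicate for 48 h in serum-free induction medium to 8-point half-log concentrations up to 100 uM in 0.5% DMSO. GADD45A mRNA was measured by TaqMan qRT-PCR, normalized to ACTB, GAPDH and POLR2A, with bidirectional fitting versus DMSO.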

[15] = read-out: Forkhead box O3 (FOXO3), FOXO3 (gene 2309); assay: LTEA_HepaRG_FOXO3: Life Technologies and Expression Analysis (LTEA) Assay for Forkhead box O3 (FOXO3) using HepaRG (AID 2283459); conditions: mRNA level, 48 h; actives raise or lower the signal
In short: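 Differentiated human HepaRG cells, 48 h post-plating, exposed in duplicate for 48 h in serum-free induction medium; 8-point half-log series from 100 uM in 0.5% DMSO. FOXO3 mRNA by TaqMan qRT-PCR, normalized to ACTB/GAPDH/POLR2A; bidirectional fit versus DMSO.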

[16] = read-out: ABC Transporter (ABCB1), ABCB1 (gene 5243); assay: LTEA_HepaRG_ABCB1: Life Technologies and Expression Analysis (LTEA) Assay for ABC Transporter (ABCB1) using HepaRG (AID 2283460); conditions: mRNA level, 48 h; actives raise or lower the signal
In short: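 HepaRG cells exposed in duplicate for 48 h in serum-free induction medium to eight half-log concentrations up to 100 uM in 0.5% DMSO. ABCB1 mRNA quantified by qRT-PCR, normalised to ACTB, GAPDH and POLR2A; fitted bidirectionally versus DMSO.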

[17] = read-out: growth arrest and DNA damage 45 (GADD45B), GADD45B (gene 4616); assay: LTEA_HepaRG_GADD45B: Life Technologies and Expression Analysis (LTEA) Assay for growth arrest and DNA damage 45 (GADD45B) using HepaRG (AID 2283461); conditions: mRNA level, 48 h; actives raise or lower the signal
In short: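 HepaRG, ~100,000 cells/well, 48 h plating; serum-free induction medium; cpd 100 uM top, half-log x8, 0.5% DMSO, duplicate, 48 h; lysis in RLT, RNA isolation, qRT-PCR; norm ACTB/GAPDH/POLR2A; bidirectional fit vs DMSO.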

[18] = read-out: ABC Transporter (ABCC3), ABCC3 (gene 8714); assay: LTEA_HepaRG_ABCC3: Life Technologies and Expression Analysis (LTEA) Assay for ABC Transporter (ABCC3) using HepaRG (AID 2283462); conditions: mRNA level, 48 h; actives raise or lower the signal
In short: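 Human HepaRG, 48 h dosing, 8-pt half-log series from 100 uM, 0.5% DMSO vehicle, duplicates. ABCC3 mRNA by TaqMan qRT-PCR, housekeeping-normalized; bidirectional curve fit vs DMSO.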

[19] = read-out: ABC Transporter (ABCB11), ABCB11 (gene 8647); assay: LTEA_HepaRG_ABCB11: Life Technologies and Expression Analysis (LTEA) Assay for ABC Transporter (ABCB11) using HepaRG (AID 2283463); conditions: mRNA level, 48 h; actives raise or lower the signal
In short: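 Differentiated human HepaRG cells in serum-free induction medium, dosed in duplicate for 48 h. Eight-point half-log series from 100 uM in 0.5% DMSO; ABCB11 mRNA by qRT-PCR, normalized to ACTB, GAPDH, POLR2A, fitted bidirectionally versus DMSO.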

[20] = read-out: ABC Transporter (ABCC2), ABCC2 (gene 1244); assay: LTEA_HepaRG_ABCC2: Life Technologies and Expression Analysis (LTEA) Assay for ABC Transporter (ABCC2) using HepaRG (AID 2283464); conditions: mRNA level, 48 h; actives raise or lower the signal
In short: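 HepaRG, 48 h post-plating; serum-free induction medium; cpd 8-pt, 100 uM top, half-log, 0.5% DMSO, duplicate, 48 h. Readout: ABCC2 mRNA by qRT-PCR, norm. ACTB/GAPDH/POLR2A. Bidirectional fit vs DMSO baseline.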

Measured: AC50

Fatty acid synthase (Homo sapiens), sequence (P49327 whole entry, looked up): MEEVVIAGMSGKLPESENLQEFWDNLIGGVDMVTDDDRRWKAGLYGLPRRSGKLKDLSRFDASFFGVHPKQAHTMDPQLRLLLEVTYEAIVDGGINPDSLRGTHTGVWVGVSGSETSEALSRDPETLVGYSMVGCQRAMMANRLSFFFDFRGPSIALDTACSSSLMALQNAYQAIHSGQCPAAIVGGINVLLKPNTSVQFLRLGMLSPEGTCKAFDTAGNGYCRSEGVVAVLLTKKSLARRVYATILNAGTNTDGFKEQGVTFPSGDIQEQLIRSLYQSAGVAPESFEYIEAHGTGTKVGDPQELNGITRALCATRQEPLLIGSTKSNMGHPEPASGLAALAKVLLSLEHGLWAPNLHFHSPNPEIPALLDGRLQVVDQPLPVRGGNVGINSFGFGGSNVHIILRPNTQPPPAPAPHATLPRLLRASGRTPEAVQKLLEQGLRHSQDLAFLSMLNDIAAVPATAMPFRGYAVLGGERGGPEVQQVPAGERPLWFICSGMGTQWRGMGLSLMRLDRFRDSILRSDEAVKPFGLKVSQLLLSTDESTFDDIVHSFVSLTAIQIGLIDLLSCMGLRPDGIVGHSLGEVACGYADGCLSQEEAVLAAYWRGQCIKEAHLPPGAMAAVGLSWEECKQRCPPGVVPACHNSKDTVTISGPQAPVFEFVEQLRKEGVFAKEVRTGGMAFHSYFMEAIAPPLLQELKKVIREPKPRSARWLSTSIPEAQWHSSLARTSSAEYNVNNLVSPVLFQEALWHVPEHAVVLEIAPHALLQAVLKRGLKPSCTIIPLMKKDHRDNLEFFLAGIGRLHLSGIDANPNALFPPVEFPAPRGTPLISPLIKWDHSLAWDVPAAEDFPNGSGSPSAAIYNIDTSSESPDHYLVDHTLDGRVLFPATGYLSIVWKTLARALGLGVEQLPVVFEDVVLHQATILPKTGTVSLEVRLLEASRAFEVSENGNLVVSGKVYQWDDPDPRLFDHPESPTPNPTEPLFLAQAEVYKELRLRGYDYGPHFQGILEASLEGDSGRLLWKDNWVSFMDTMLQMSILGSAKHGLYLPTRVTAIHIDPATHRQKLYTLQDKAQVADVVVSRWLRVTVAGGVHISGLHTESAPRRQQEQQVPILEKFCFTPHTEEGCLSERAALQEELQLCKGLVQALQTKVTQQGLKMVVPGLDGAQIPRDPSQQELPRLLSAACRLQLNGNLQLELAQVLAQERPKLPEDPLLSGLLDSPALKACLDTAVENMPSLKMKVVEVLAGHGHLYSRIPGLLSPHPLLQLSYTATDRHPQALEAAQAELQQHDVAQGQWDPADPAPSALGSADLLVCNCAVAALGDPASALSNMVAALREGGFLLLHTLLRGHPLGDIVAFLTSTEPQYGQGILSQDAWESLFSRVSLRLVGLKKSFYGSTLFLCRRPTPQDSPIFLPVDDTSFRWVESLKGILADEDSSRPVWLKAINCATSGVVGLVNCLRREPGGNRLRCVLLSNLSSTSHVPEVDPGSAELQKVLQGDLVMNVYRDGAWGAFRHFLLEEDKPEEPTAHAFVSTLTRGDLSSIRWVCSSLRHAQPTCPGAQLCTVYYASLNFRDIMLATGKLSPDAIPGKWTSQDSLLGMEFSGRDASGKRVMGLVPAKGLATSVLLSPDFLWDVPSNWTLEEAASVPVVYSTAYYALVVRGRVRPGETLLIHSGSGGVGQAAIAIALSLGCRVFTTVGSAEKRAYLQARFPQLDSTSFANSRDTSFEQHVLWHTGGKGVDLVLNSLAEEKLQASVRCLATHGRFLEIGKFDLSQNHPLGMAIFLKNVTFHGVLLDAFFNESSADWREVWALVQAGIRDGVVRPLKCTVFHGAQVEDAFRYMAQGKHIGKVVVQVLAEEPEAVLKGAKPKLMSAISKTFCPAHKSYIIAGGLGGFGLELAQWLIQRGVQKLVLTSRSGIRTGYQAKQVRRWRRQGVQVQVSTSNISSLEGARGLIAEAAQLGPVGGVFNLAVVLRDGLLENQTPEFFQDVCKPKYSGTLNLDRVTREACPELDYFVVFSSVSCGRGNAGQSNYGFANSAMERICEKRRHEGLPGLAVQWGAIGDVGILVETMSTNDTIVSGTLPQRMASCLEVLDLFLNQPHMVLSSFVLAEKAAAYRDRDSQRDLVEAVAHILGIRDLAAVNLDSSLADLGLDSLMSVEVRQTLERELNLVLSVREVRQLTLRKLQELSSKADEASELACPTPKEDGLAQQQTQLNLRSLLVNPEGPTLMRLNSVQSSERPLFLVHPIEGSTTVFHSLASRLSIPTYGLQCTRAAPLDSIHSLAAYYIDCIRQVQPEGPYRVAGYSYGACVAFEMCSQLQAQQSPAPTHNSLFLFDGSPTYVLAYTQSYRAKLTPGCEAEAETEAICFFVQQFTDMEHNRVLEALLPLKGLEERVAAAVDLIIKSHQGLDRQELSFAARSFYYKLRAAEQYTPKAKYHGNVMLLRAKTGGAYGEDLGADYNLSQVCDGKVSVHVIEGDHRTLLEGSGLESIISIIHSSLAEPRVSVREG

COc1cc2c(c(OC)c1OC)-c1ccc(OC)c(=O)cc1[C@@H](NC(C)=O)CC2
inactive: [1] | [2] | [5] | [6] | [13] | [14] | [15] | [17]
active: [3] 0.0799 µM | [4] 0.0575 µM | [7] 0.0178 µM | [8] 0.0772 µM | [9] 0.0477 µM | [10] 0.0575 µM | [11] 0.0663 µM | [12] 0.0309 µM | [16] 0.0797 µM | [18] 0.196 µM | [19] 0.0634 µM | [20] 0.133 µM

Cc1ncc([C@@H](CCCCCCc2ccc3c(n2)NCCC3)CC(=O)O)cn1
active: [10] 50 µM
inactive: [2] | [3] | [4] | [5] | [6] | [7] | [8] | [9] | [11] | [12] | [14] | [15] | [16] | [17] | [18] | [19] | [20]

CC(C)c1nnc2ccc(-c3ocnc3-c3cc(F)ccc3F)cn12
active: [4] 50 µM | [8] 50 µM | [9] 63.6 µM | [10] 29.9 µM | [18] 50 µM | [19] 81 µM
inactive: [1] | [2] | [3] | [6] | [7] | [11] | [12] | [14] | [15] | [16] | [17] | [20]

CC[C@H](C)C(=O)O[C@H]1C[C@H](O)C=C2C=C[C@H](C)[C@H](CC[C@@H](O)C[C@@H](O)CC(=O)O)[C@H]21
inactive: [1] | [2] | [3] | [5] | [6] | [7] | [8] | [9] | [11] | [12] | [14] | [15] | [16] | [17] | [18] | [19] | [20]
active: [4] 3.08 µM | [10] 9.15 µM

CCn1nc(C)c2c1C(=O)NCC(c1ccc(O)cc1)=N2
active: [1] 0.18 µM | [2] 0.185 µM | [4] 17.1 µM | [10] 40 µM
inactive: [3] | [5] | [6] | [7] | [8] | [9] | [11] | [12] | [14] | [15] | [16] | [17] | [18] | [19] | [20]

CCCCCCCC/C=C\CCCCCCCC(=O)OC[C@@H](O)[C@H]1OC[C@H](O)[C@H]1O
inactive: [3] | [4] | [5] | [6] | [7] | [8] | [9] | [10] | [11] | [12] | [14] | [15] | [16] | [17] | [18] | [19] | [20]

O=S1(=O)CCCO1
inactive: [3] | [4] | [5] | [6] | [7] | [8] | [9] | [10] | [11] | [12] | [14] | [15] | [16] | [17] | [18] | [19] | [20]
